Assays:
Assay in all cases: PBM binding z-score (relative to random genomic background probes); higher = stronger binding; sequences stand for … in GC…GCGATTGACAGCGTAGAATGAAGG
[1] = system: FXR:RXRa (NR concentration 270 nM, RXRa partner concentration 90 nM)
Method in brief: (§1)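 Probes were double-stranded and carried 34-nt variable regions with direct-repeat seeds, single-nucleotide variants, half-site ablations and random human genomic background sequences, printed on custom Agilent 4×180K protein-binding microarrays. Arrays were incubated 1 h with ligand-free nuclear receptor dimers in PBS pH 7.4, 2% milk, 0.02% Triton X-100, 1 mM DTT, 0.2 mg/mL BSA and 0.4 mg/ml salmon testes DNA. Antibodies against each partner (one per run) detected binding, and scanned fluorescence was regression-normalized. Binding z-scores use the random background probes as reference.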

[2] = system: LXRa:RXRa (NR concentration 270 nM, RXRa partner concentration 90 nM)
Method in brief: as §1

[3] = system: LXRa homodimer (NR concentration 270 nM)
Method in brief: as §1

[4] = system: LXRb:RXRa (NR concentration 270 nM, RXRa partner concentration 90 nM)
Method in brief: as §1

[5] = system: LXRb homodimer (NR concentration 270 nM)
Method in brief: as §1

[6] = system: PPARa:RXRa (NR concentration 270 nM, RXRa partner concentration 90 nM)
Method in brief: as §1

[7] = system: PPARg:RXRa (NR concentration 180 nM, RXRa partner concentration 90 nM)
Method in brief: as §1

[8] = system: PPARg:RXRa 270nM:90nM, anti-RXR (NR concentration 270 nM, RXRa partner concentration 90 nM)
Method in brief: as §1

[9] = system: PPARg:RXRa 30nM:10nM, anti-RXR (NR concentration 30 nM, RXRa partner concentration 10 nM)
Method in brief: as §1

[10] = system: PPARg:RXRa 90nM:30nM, anti-RXR (NR concentration 90 nM, RXRa partner concentration 30 nM)
Method in brief: as §1

Sequence	PBM binding z-score [1]	PBM binding z-score [2]	PBM binding z-score [3]	PBM binding z-score [4]	PBM binding z-score [5]	PBM binding z-score [6]	PBM binding z-score [7]	PBM binding z-score [8]	PBM binding z-score [9]	PBM binding z-score [10]
ATCGTAAGGTCGTGAGGTGAGTATACAGAAAGGC	3.26	2.69	-0.00472	2.14	0.775	3.87	1.99	2.39	0.777	1.55
CGAACTAGTTCACCAGGACAGTGAAGAGGTTGGA	0.244	0.23	-0.131	-0.137	-0.531	0.836	0.543	0.354	-0.289	-0.0706
CGAAATAGGTCAAAGGACAGTGAAAGGCGACGTA	6.11	4.45	0.474	3.47	0.71	5.96	9.28	8.26	7.99	8.72
ATATGTAGGTTACATCGGGGTCATTCAGGCTATG	4.88	5.89	3.8	4.91	1.46	5.71	7.19	6.35	4.23	5.65
CGAACTAGGTCACCAGGACAGTGCAGAGGTTGGA	4.04	2.7	0.199	1.76	-0.667	5.21	8.59	6.83	4.82	6.44
CGTCTAAGTTCAAGGTAACGTAACAGAAAGCAGC	4.08	3.47	1.01	2.01	0.51	3.18	1.39	2.11	0.885	1.69
CTCGAAAGGTCGTGCTCAGGTGAGTACACCAAAC	5.63	3.63	0.149	3.14	0.685	4.94	3.11	4.4	1.61	2.91
ATATGGAGGTTAGCTGGGGTCATTCAGACTAGGC	5.58	6.45	4.02	5.67	1.51	5.04	3.15	3.77	1.68	2.72
CGAACTAGGTCACCAGGACAATGAAGAGGTTGGA	3.54	2.55	0.00967	1.74	0.0583	5.41	8.69	6.83	4.53	6.43
TCTGCTTGGTCAACGATGGTCAGCTAATCTGCTA	-0.224	-0.219	-0.946	-0.549	-0.202	0.184	-0.488	0.665	1.65	0.96
GCTAGTTTGTCAGTAAAAGGTCACACACCGGTCG	3.28	4.33	4.39	4.2	1.2	4.42	3.19	5.47	3.23	5.43
ATCTCTAGGTAACAAGGTCAGTGAAAGAGAGGAC	1.72	1.92	0.814	1.9	1.16	3.22	3.64	3.84	1.54	3
CGAACTAGTTCAAAGGACAGTGAAAGGCGACGTA	-0.112	-0.0127	-0.428	-0.231	-0.842	1.62	2.23	3.51	1.75	3.25
CGAACTAGGCCACCAGGACAGTGAAGAGGTTGGA	-0.158	-0.638	-0.662	-0.868	-0.94	1.98	3.12	2.28	0.382	1.23
ATCGAAAGGTCGAAGGTGACTATACCCACCCGAA	4.54	3.72	0.344	3.07	0.925	4.92	5.16	5	2.71	4.38
CCTAGTTGGGCAGGAGGTCACACACCGGATATGA	2.73	2.97	1.41	2.79	-0.389	3.7	3.31	4.01	1.77	3.33
ATCGAAAGGTCGAAGGAGAGTATACCCACCCGAA	4.01	3.28	0.14	2.48	0.895	3.8	2.15	2.57	1.14	2.01
TAGCCTAGGACATGCGGGCCAGTATAGTGTCGGC	-0.531	-0.882	-1.1	-1.16	-1.2	-0.741	0.232	-0.867	-0.747	-0.931
GCTGCTAGGTCAGGTTGGTCGGCTAACGGGTACG	1.01	0.53	-0.245	0.0524	-0.665	1.04	0.113	0.773	-0.581	0.235
ACTAGCAGGCCAAGGGTGACTCAAGATTAGTCCG	-0.498	-0.205	-0.435	-0.119	-1	2.13	4.45	5.29	3.6	5.35
CGAACTAGGTCAAAGGACAATGAAAGGCGACGTA	3.98	2.65	0.155	1.92	-0.0883	5.61	10.3	8.49	8.29	9.41
ATATGTAGGTTAGGGTCTTTCAGAAAGTAGGGAA	1.38	0.75	0.422	1.37	1.11	3.21	4.93	3.87	1.72	3.03
GCTCGGAGGACAAGGTCAGGGCTTTGTCCGTAGA	2.38	2.11	-0.64	1.71	-0.689	2.95	1.07	1.94	-0.338	0.806
CGAACTAGGTCAAAGGACAGGGAAAGGCGACGTA	4.04	2.31	-0.139	1.77	-0.371	5.35	10.4	8.79	8.45	9.16

— the supplement of paper PMC6555819
